# Source: PubChem BioAssay (NCI)
# About 79,000 compounds went through this panel and 15% of them were active in at least one assay; those are over-represented in the sample as a whole. Unmarked numbers belong to inactive results. Calls of active or inactive are those of the source. No stated cut-off is given here; in the data, active means growth inhibition above about 70%; inactive means the rest.
# How the values were obtained:
# [1] = NCI Yeast Anticancer Drug Screen. Data for the rad52 strain (AID 147);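 further: 0% = growth of vehicle-treated control cultures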; settings: S. cerevisiae rad52 mutant growth inhibition, active compounds read high
# Outline: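 Growth of repair-deficient yeast cells was compared between compound-treated and vehicle-treated cultures to give percent inhibition.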
# [2] = NCI Yeast Anticancer Drug Screen. Data for the wt1 strain (AID 149);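 further: 0% = growth of vehicle-treated wt1 cultures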; settings: S. cerevisiae wt1 strain (SPY 50644) growth inhibition, active compounds read high
# Outline: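 Growth inhibition read against vehicle controls after compound exposure of the wt1 yeast strain.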
# [3] = NCI Yeast Anticancer Drug Screen. Data for the rad50EPP+ strain (AID 151);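 further: 0% = growth of vehicle-treated control cultures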; settings: S. cerevisiae rad50 mutant strain, active compounds read high
# Outline: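 Measured: growth inhibition of rad50EPP+ yeast. Reference: vehicle-treated controls. Screen uses strains with defined genetic alterations in DNA damage repair or cell cycle control.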
# [4] = NCI Yeast Anticancer Drug Screen. Data for the mgt1 strain (AID 153); settings: S. cerevisiae mgt1 mutant growth inhibition, active compounds read high
# Outline: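 Compounds were applied to mgt1 mutant yeast, and growth was then compared against vehicle-treated control cultures to give percent inhibition.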
# [5] = NCI Yeast Anticancer Drug Screen. Data for the rad50 strain (AID 155);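 further: 0% = growth of vehicle-only cultures of the same strain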; settings: S. cerevisiae rad50 strain growth inhibition, active compounds read high
# Outline: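 Readout: growth inhibition relative to vehicle-treated cultures. Compound exposure was carried out in a genetically defined yeast strain deficient in DNA damage repair.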
# [6] = NCI Yeast Anticancer Drug Screen. Data for the mec2-1 strain (AID 157); settings: S. cerevisiae mec2-1 strain, active compounds read high
# Outline: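 Compounds were applied to mec2-1 yeast cells. Their growth was then compared with that of vehicle-treated cultures to give growth inhibition.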
# [7] = NCI Yeast Anticancer Drug Screen. Data for the sgs1 mgt1 strain (AID 161);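 further: 0% = growth of cultures given vehicle only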; settings: S. cerevisiae sgs1 mgt1 strain, active compounds read high
# Outline: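 Growth of a repair-deficient yeast mutant was monitored after compound treatment and expressed as inhibition relative to vehicle-treated cultures.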
# [8] = NCI Yeast Anticancer Drug Screen. Data for the CLN2oe strain (AID 163);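 further: 0% = growth of vehicle-only control cultures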; settings: S. cerevisiae CLN2oe strain, active compounds read high
# Outline: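 Cells of an engineered yeast line with disturbed cell-cycle regulation are treated with compound. Inhibition of growth is then calculated relative to the vehicle-treated reference.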
# [9] = NCI Yeast Anticancer Drug Screen. Data for the cln2 rad14 strain (AID 165);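 further: 0% = growth equal to vehicle treated cultures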; settings: S. cerevisiae cln2 rad14 strain, active compounds read high
# Outline: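 Strain: cln2 rad14 yeast, altered in cell cycle control and DNA damage repair. Read-out: growth inhibition vs vehicle.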
# [10] = NCI Yeast Anticancer Drug Screen. Data for the bub3 strain (AID 167); settings: S. cerevisiae bub3 mutant strain, active compounds read high
# Outline: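 Readout: yeast growth inhibition, expressed relative to vehicle-only wells. The test organism is a mutant strain from a panel with lesions in DNA repair or checkpoint genes.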
# [11] = NCI Yeast Anticancer Drug Screen. Data for the mlh1 strain (AID 171);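 further: 0% = growth of vehicle-treated control cultures of the same strain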; settings: S. cerevisiae mlh1 strain growth inhibition, active compounds read high
# Outline: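 Test agents were incubated with yeast bearing a defined DNA damage repair or cell cycle control alteration; values are growth inhibition normalised to vehicle-treated cultures.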
# [12] = NCI Yeast Anticancer Drug Screen. Data for the sgs1 strain (AID 173);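 further: 0% = growth of vehicle-only control cultures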; settings: S. cerevisiae sgs1 mutant, active compounds read high
# Outline: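 Strain with an altered DNA repair or cell cycle pathway exposed to compound. Growth then measured. Value = inhibition versus vehicle control.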
# [13] = NCI Yeast Anticancer Drug Screen. Data for the mlh1 rad18 strain (AID 175); settings: S. cerevisiae mlh1 rad18 strain growth inhibition, active compounds read high
# Outline: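 A repair-deficient yeast strain is exposed to test compound, and growth is scored relative to vehicle-treated controls.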
# [14] = NCI Yeast Anticancer Drug Screen. Data for the rad18 strain (AID 177); settings: S. cerevisiae rad18 mutant growth inhibition, active compounds read high
# Outline: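 DNA-repair-defective yeast; compound treatment; growth inhibition scored against vehicle.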
# [15] = NCI Yeast Anticancer Drug Screen. Data for the wt2 strain (AID 169);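 further: 0% = growth of vehicle-treated yeast cultures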; settings: S. cerevisiae wt2 strain growth inhibition, active compounds read high
# Outline: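 Growth of compound-treated yeast is measured and expressed as inhibition relative to vehicle-only controls.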
# [16] = at 5.0 µM (retest, dose inferred, filed as 0.5)
# [17] = at 50.0 µM (retest, dose inferred, filed as 5.0)
compound,measurement,setting,value
CC(C)c1ccccc1NC(=O)/C(Cl)=C(\Cl)C(=O)O,growth inhibition,[1]; at 1.2 µM,0%
same,growth inhibition,[1]; at 3.7 µM,1%
same,growth inhibition,[1]; at 11.0 µM,0%
same,growth inhibition,[1]; at 33.0 µM,5%
same,growth inhibition,[1]; at 100.0 µM,99% (active)
same,growth inhibition,[2]; at 1.2 µM,-1%
same,growth inhibition,[2]; at 3.7 µM,-1%
same,growth inhibition,[2]; at 11.0 µM,-1%
same,growth inhibition,[2]; at 33.0 µM,1%
same,growth inhibition,[2]; at 100.0 µM,59%
same,growth inhibition,[3]; at 1.2 µM,2%
same,growth inhibition,[3]; at 3.7 µM,4%
same,growth inhibition,[3]; at 11.0 µM,7%
same,growth inhibition,[3]; at 33.0 µM,21%
same,growth inhibition,[3]; at 100.0 µM,99% (active)
same,growth inhibition,[4]; at 1.2 µM,1%
same,growth inhibition,[4]; at 3.7 µM,3%
same,growth inhibition,[4]; at 11.0 µM,5%
same,growth inhibition,[4]; at 33.0 µM,8%
same,growth inhibition,[4]; at 100.0 µM,94% (active)
same,growth inhibition,[5]; at 1.2 µM,0%
same,growth inhibition,[5]; at 3.7 µM,0%
same,growth inhibition,[5]; [16],0%
same,growth inhibition,[5]; at 11.0 µM,-2%
same,growth inhibition,[5]; at 33.0 µM,11%
same,growth inhibition,[5]; [17],82% (active)
same,growth inhibition,[5]; at 50.0 µM,30.1%
same,growth inhibition,[5]; at 100.0 µM,98% (active)
same,growth inhibition,[6]; at 1.2 µM,1%
same,growth inhibition,[6]; at 3.7 µM,0%
same,growth inhibition,[6]; [16],26%
same,growth inhibition,[6]; at 11.0 µM,1%
same,growth inhibition,[6]; at 33.0 µM,7%
same,growth inhibition,[6]; [17],27%
same,growth inhibition,[6]; at 50.0 µM,6.85%
same,growth inhibition,[6]; at 100.0 µM,99% (active)
same,growth inhibition,[7]; [16],-12%
same,growth inhibition,[7]; [17],16%
same,growth inhibition,[7]; at 50.0 µM,2.4%
same,growth inhibition,[8]; at 1.2 µM,1%
same,growth inhibition,[8]; at 3.7 µM,6%
same,growth inhibition,[8]; at 11.0 µM,5%
same,growth inhibition,[8]; at 33.0 µM,2%
same,growth inhibition,[8]; at 100.0 µM,82% (active)
same,growth inhibition,[9]; [16],13%
same,growth inhibition,[9]; [17],63%
same,growth inhibition,[9]; at 50.0 µM,51.6%
same,growth inhibition,[10]; at 1.2 µM,0%
same,growth inhibition,[10]; at 3.7 µM,1%
same,growth inhibition,[10]; [16],9%
same,growth inhibition,[10]; at 11.0 µM,5%
same,growth inhibition,[10]; at 33.0 µM,7%
same,growth inhibition,[10]; [17],77% (active)
same,growth inhibition,[10]; at 50.0 µM,8.1%
same,growth inhibition,[10]; at 100.0 µM,97% (active)
same,growth inhibition,[11]; at 1.2 µM,-1%
same,growth inhibition,[11]; at 3.7 µM,1%
same,growth inhibition,[11]; at 11.0 µM,2%
same,growth inhibition,[11]; at 33.0 µM,4%
same,growth inhibition,[11]; at 100.0 µM,66%
same,growth inhibition,[12]; at 1.2 µM,2%
same,growth inhibition,[12]; at 3.7 µM,4%
same,growth inhibition,[12]; at 11.0 µM,5%
same,growth inhibition,[12]; at 33.0 µM,12%
same,growth inhibition,[12]; at 100.0 µM,96% (active)
same,growth inhibition,[13]; [16],21%
same,growth inhibition,[13]; [17],28%
same,growth inhibition,[13]; at 50.0 µM,11.9%
same,growth inhibition,[14]; at 1.2 µM,0%
same,growth inhibition,[14]; at 3.7 µM,0%
same,growth inhibition,[14]; at 11.0 µM,1%
same,growth inhibition,[14]; at 33.0 µM,8%
same,growth inhibition,[14]; at 100.0 µM,98% (active)
S=C(N/N=C/c1ccccn1)Nc1ccc(Cl)cc1,growth inhibition,[1]; at 1.2 µM,-5%
same,growth inhibition,[1]; at 3.7 µM,-5%
same,growth inhibition,[1]; at 11.0 µM,-3%
same,growth inhibition,[1]; at 33.0 µM,15%
same,growth inhibition,[1]; at 100.0 µM,59%
same,growth inhibition,[2]; at 1.2 µM,-7%
same,growth inhibition,[2]; at 3.7 µM,-5%
same,growth inhibition,[2]; at 11.0 µM,-5%
same,growth inhibition,[2]; at 33.0 µM,8%
same,growth inhibition,[2]; at 100.0 µM,42%
same,growth inhibition,[3]; at 1.2 µM,-3%
same,growth inhibition,[3]; at 3.7 µM,-3%
same,growth inhibition,[3]; at 11.0 µM,1%
same,growth inhibition,[3]; at 33.0 µM,-6%
same,growth inhibition,[3]; at 100.0 µM,-12%
same,growth inhibition,[4]; at 1.2 µM,-7%
same,growth inhibition,[4]; at 3.7 µM,-7%
same,growth inhibition,[4]; at 11.0 µM,9%
same,growth inhibition,[4]; at 33.0 µM,16%
same,growth inhibition,[4]; at 100.0 µM,59%
same,growth inhibition,[5]; at 1.2 µM,-5%
same,growth inhibition,[5]; at 3.7 µM,-7%
same,growth inhibition,[5]; [16],-7%
same,growth inhibition,[5]; at 11.0 µM,-27%
same,growth inhibition,[5]; at 33.0 µM,19%
same,growth inhibition,[5]; [17],95% (active)
same,growth inhibition,[5]; at 50.0 µM,55.5%
same,growth inhibition,[5]; at 100.0 µM,59%
same,growth inhibition,[6]; at 1.2 µM,-5%
same,growth inhibition,[6]; at 3.7 µM,-6%
same,growth inhibition,[6]; [16],71% (active)
same,growth inhibition,[6]; at 11.0 µM,-3%
same,growth inhibition,[6]; at 33.0 µM,10%
same,growth inhibition,[6]; [17],95% (active)
same,growth inhibition,[6]; at 50.0 µM,56.2%
same,growth inhibition,[6]; at 100.0 µM,63%
same,growth inhibition,[7]; [16],27%
same,growth inhibition,[7]; [17],96% (active)
same,growth inhibition,[7]; at 50.0 µM,83.8% (active)
same,growth inhibition,[8]; at 1.2 µM,-3%
same,growth inhibition,[8]; at 3.7 µM,-14%
same,growth inhibition,[8]; at 11.0 µM,-12%
same,growth inhibition,[8]; at 33.0 µM,11%
same,growth inhibition,[8]; at 100.0 µM,79% (active)
same,growth inhibition,[9]; [16],38%
same,growth inhibition,[9]; [17],90% (active)
same,growth inhibition,[9]; at 50.0 µM,71.9% (active)
same,growth inhibition,[10]; at 1.2 µM,-5%
same,growth inhibition,[10]; at 3.7 µM,0%
same,growth inhibition,[10]; [16],19%
same,growth inhibition,[10]; at 11.0 µM,-2%
same,growth inhibition,[10]; at 33.0 µM,-3%
same,growth inhibition,[10]; [17],96% (active)
same,growth inhibition,[10]; at 50.0 µM,79.6% (active)
same,growth inhibition,[10]; at 100.0 µM,49%
same,growth inhibition,[15]; at 1.2 µM,-6%
same,growth inhibition,[15]; at 3.7 µM,-6%
same,growth inhibition,[15]; at 11.0 µM,-4%
same,growth inhibition,[15]; at 33.0 µM,9%
same,growth inhibition,[15]; at 100.0 µM,39%
same,growth inhibition,[12]; at 1.2 µM,-5%
same,growth inhibition,[12]; at 3.7 µM,-4%
same,growth inhibition,[12]; at 11.0 µM,-2%
same,growth inhibition,[12]; at 33.0 µM,22%
same,growth inhibition,[12]; at 100.0 µM,66%
same,growth inhibition,[13]; [16],44%
same,growth inhibition,[13]; [17],95% (active)
same,growth inhibition,[13]; at 50.0 µM,78.8% (active)
same,growth inhibition,[14]; at 1.2 µM,-6%
same,growth inhibition,[14]; at 3.7 µM,-3%
same,growth inhibition,[14]; at 11.0 µM,-5%
same,growth inhibition,[14]; at 33.0 µM,2%
same,growth inhibition,[14]; at 100.0 µM,67%
